Assay outcomes as filed in PubChem BioAssay.
A selection: hits, their analogues and other compounds. The true share with any hit is near 3.5%.
MITF inh – inhibitors of human MITF | O75030 | AlphaScreen MITF homodimerization, bead proximity signal | inhibition, % at 2.6 µM | 650,000 tested, 0.91% active; in the data active means inhibition above about 50%
FBW7 act – human FBW7 E3 ligase activation, primary screen; normalized activity (activation), % at 26.1 µM; 650,000 tested, 0.13% active; AlphaScreen FBW7–phospho-cyclin E peptide binding, activator screen; Q969H0; in the data active means normalized activity above about 1.9%;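 further: purified mutant Fbw7 with reduced substrate affinity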
GPR151 activ – activates the human receptor GPR151; AID 1508602; Q8TDV0; PathHunter beta-arrestin GPR151 cells, luminescence; activation, % at 11.2 µM; 650,000 tested, 1% active; in the data active means activation above about 4.9%
TEAD-YAP block – TEAD-YAP interaction inhibition. inhibition, % at 9.12 µM. HEK-TIYL cells, TEAD-Gal4/YAP UAS-luciferase luminescence. AID 1259422. 640,000 tested, 1.4% active; in the data active means inhibition above about 32%
Each line names hits and unclear results; the compound was inactive in the other large screens.

O=C(CSc1nc2ncccc2[nH]1)Nc1ccc(Cl)c(F)c1	none
COc1cccc2c1OC1(CCCCC1)N1N=C(c3ccc(C)o3)CC21 (configuration not stated)	none
Cc1cccc(NC(=O)CSc2nc(C)cc(C(F)(F)F)c2C#N)n1	TEAD-YAP block 88
CCC(C(=O)Nc1ccc(-c2cn3c(n2)SCC3)cc1)c1ccccc1 (configuration not stated)	none
CCc1ccc(-c2nc3cc(N)ccc3o2)cc1	TEAD-YAP block 65
CCC(Oc1ccc2c3c(c(=O)oc2c1C)CCC3)C(=O)OC(C)C (configuration not stated)	none
COc1ccc2nc(C)cc(Nc3ccc(O)cc3)c2c1	TEAD-YAP block 34
CCN(CC)c1ccc(C(=O)Nc2cc(C(=O)N3CCOCC3)ccc2N2CC3CC(C2)c2cccc(=O)n2C3)cc1 (configuration not stated)	TEAD-YAP block 69.2
O=C(Nc1nc(CN2CCc3ccccc3C2)cs1)c1ccc(F)cc1	TEAD-YAP block 32
NC(=O)c1ccccc1Nc1nc(Nc2ccc(N3CCCC3=O)cc2)ncc1Cl	TEAD-YAP block 78.2
CN1/C(=C/c2cccc[n+]2C)Sc2ccccc21	TEAD-YAP block 70
O=C(O)CCCN1C(=O)/C(=C\c2ccccn2)SC1=S	TEAD-YAP block 87.4
O=C(Nc1ccc(Cc2ccncc2)cc1)c1ccc(Br)cc1	TEAD-YAP block 39
Cc1ccc(NC(=O)c2sc3nc4c(cc3c2N)C(=O)CCC4)cc1C	TEAD-YAP block 65
OCCN1CCN(c2ncnc3ccc(Br)cc23)CC1	TEAD-YAP block 39
COc1ccc(-n2nc(C(=O)Nc3ccc(Oc4ccccc4)cc3)c3ccccc3c2=O)cc1	none
Cc1ccc(-c2noc(CSc3nnc(-c4ccncc4)n3C)n2)cc1	none
Nc1nnnn1/N=C\c1ccc(N2CCOCC2)cc1	none
Nc1c(C(=O)c2ccc(Cl)cc2)sc2nc3c(cc12)CCCC3	none
C=CCNC(=O)c1ccc(C)nc1NCc1cccnc1	FBW7 act 1.9
O=C(CNCCCN1CCOCC1)Nc1ccccc1	none
COc1cc(OC)cc(-c2nc3ccccc3c(=O)n2OC(=O)c2cc(C)c(C)cc2C)c1	none
CCc1ccccc1Nc1nc(N)nc(Cn2nnc(-c3ccccc3)n2)n1	TEAD-YAP block 39
O=C(NC(=S)Nc1nc2ccccc2s1)c1ccccc1Cl	TEAD-YAP block 69.6
O=C(Nc1ccc(-c2cn3c4c(nnc3n2)CCCC4)cc1)c1cccnc1	none
Cc1sc2ncnc(N/N=C/c3ccc([N+](=O)[O-])o3)c2c1C	TEAD-YAP block 34.6
O=C(CN1C(=O)c2ccc([N+](=O)[O-])cc2C1=O)Oc1ccc2c(c1)OCO2	none
CCCCCn1cnc2c1c(=O)[nH]c(=O)n2C	none
CCCOC(=O)c1c(NC(=O)/C=C/C(=O)O)sc2c1CCCC2	TEAD-YAP block 37.2
Fc1cc(-c2nc(Nc3ccc(-n4cnc(-c5ccccn5)c4)cc3)ncc2F)cc(N2CCOCC2)c1	TEAD-YAP block 54
CCN1/C(=C/c2ccc3cc(C)ccc3[n+]2CC)Sc2ccc(O)cc21	TEAD-YAP block 87
O=C(O)C1Cc2[nH]cnc2C(c2cccs2)N1 (configuration not stated)	none
CCCCc1ccc(-c2nc(Nc3ccc(OCc4ccccc4)cc3)c3ccccc3n2)cc1	TEAD-YAP block 35
Cc1c(C(=O)NC2=NCCS2)oc2ccccc12	TEAD-YAP block 38
Cc1cnc(Nc2ccncc2)nc1Nc1ccccc1	TEAD-YAP block 49
CCOC(=O)c1ccc(Nc2ccc3nonc3c2[N+](=O)[O-])cc1	none
COCCCN1C(=O)C(O)=C(C(=O)c2ccco2)C1c1ccc(C(C)(C)C)cc1 (configuration not stated)	none
COc1cccc(C2C=C(c3ccc(C)cc3)Nc3nnnn32)c1 (configuration not stated)	TEAD-YAP block 32
CC(C)(C)c1ccc(Oc2c(C(F)(F)F)oc3cc(O)ccc3c2=O)cc1	TEAD-YAP block 88
CN1CC[C@@H](Oc2cc(C(=O)Nc3ccc4[nH]ncc4c3)ccn2)C1	TEAD-YAP block 52
O=[N+]([O-])c1ccccc1CN1CCCC1	none
COC(=O)c1cccc(NC(=O)COc2ccccc2Br)c1	TEAD-YAP block 43
O=C(CCc1ccccc1)Nc1ccnn1C1CCN(Cc2ccc(F)c(F)c2)CC1	none
COc1ccc(C2C(C(=O)NCCN3CCOCC3)c3ccccc3C(=O)N2c2ccc(OC)cc2)cc1 (configuration not stated)	none
COc1cccc(/C=N/NC(=O)c2cc(C34CC5CC(CC(C5)C3)C4)[nH]n2)c1O	TEAD-YAP block 40
CC(C)(O)C1(C)NCCc2ccccc21 (configuration not stated)	none
Cc1ccc(C2=NN(c3ccccc3)C(c3ccccc3)C2)cc1 (configuration not stated)	none
CC(C)CCOC(=O)c1ccc(NC(=O)c2ccncc2)cc1	none
O=C(O)c1cccc(COc2ccc(CO)cc2)c1	TEAD-YAP block 79
O=C(Nc1nccs1)c1ccc(OCc2ccc3ccccc3n2)cc1	FBW7 act 5.6
CCN1/C(=C/c2cccc[n+]2C)C=Cc2ccc(C)cc21	TEAD-YAP block 75
NC(=O)c1ccccc1NC(=O)/C=C/c1ccc(Cl)cc1	none
CCC(=O)NC(c1nnc2n1CCN(Cc1cc(OC)c(OC)c(OC)c1)CC2)C(C)C (configuration not stated)	none
CN1CCN(c2ccnc3c(-c4ccc(O)cc4)cnn23)CC1	MITF inh 78, TEAD-YAP block 43
CCOc1ccc(C2NC(=O)NC(C)=C2C(=O)OCCc2ccccc2)cc1 (configuration not stated)	none
CCOc1cc(C(=O)Nc2c3c(nn2-c2cccc(C)c2C)CSC3)cc(OCC)c1OCC	none
Oc1ccc(-c2cnc3c(N4CCOCC4)nccn23)cc1	TEAD-YAP block 79
COc1cc(CN2CCN(c3ccccc3)CC2)cc(OC)c1OC	none
O=C(Nc1ccc(Oc2ccccc2)cc1)c1ccc(F)c([N+](=O)[O-])c1	TEAD-YAP block 57
CC1Cc2ccccc2N1C(=O)c1sc2nc3cc4c(cc3cc2c1N)OCCO4 (configuration not stated)	none
COc1ccc(-c2cnn3c(N4CCC[C@H]4CO)ccnc23)cc1	TEAD-YAP block 57.0
COc1cccc(Nc2c(-c3ccc(C)c(C)c3)c(=O)c2=O)c1	TEAD-YAP block 48.8
COc1cc(C(=O)Nc2ccc(N3CCCC3)c(Cl)c2)cc(OC)c1OC	TEAD-YAP block 42.0
CCOC(=O)N1CCc2c(sc(NC(=O)CCOc3ccccc3)c2C#N)C1	TEAD-YAP block 38
CC(C)c1ccc(OCc2cccc(C(=O)NCCN(C)C)c2)cc1	TEAD-YAP block 85.6
Cc1ccccc1Cn1c(=O)c2c(nc3n(Cc4ccco4)c(C)c(C)n23)n(C)c1=O	none
Cc1cc(OCC(=O)Nc2nnn(C)n2)cc(C)c1Cl	none
